PubChem BioAssay (NCATS)
Results filed as inconclusive are left out. The call rests on the fitted dose curve; in most records, active means well fitted curve in either direction with a large enough effect (not every such curve was filed as active); inconclusive means small, poorly fitted or top-dose-only effect, or another doubt; inactive means flat fitted curve, though single readings scatter.

Assay: NFAT Signaling Pathway (AID 444);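 further: carbachol stimulus at about its EC50 of 1 µM final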
Settings: Jurkat NFAT-bla M1, carbachol, beta-lactamase ratio, 5 h; at 17.2 µM (top of the series) unless noted
Method in brief: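 Read-out: CCF4 FRET ratio (460 nm/530 nm) after 1 h RT dye loading, used for %activity and AC50 from titration series. Cells: Jurkat NFAT-β-lactamase/M1 line, treated with compound plus 1 uM carbachol for 5 h, 37 °C.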
On the % scale 0 is the no-effect control and ±100 the full control effect.

Activity change, negative = inhibition, inactive:
O=C(C1=C(O)C(=O)N(CCCN2CCOCC2)C1c1ccccn1)c1cccs1 (stereo not given) -1.18%
OC(CNCCCN1CCCCC1)COc1ccccc1 (stereo not given) -28.5%
COc1cc(C)nc(Oc2ccc(OCCOc3ccc(C)cc3)nn2)n1 5.08%
COC(=O)C(NC(C)=O)(Nc1ccccn1)C(F)(F)F (stereo not given) 5.18%
O=C1c2ccccc2S(=O)(=O)N1CC(O)COc1ccc(Cl)cc1 (stereo not given) -2.04%
O=P(Cc1nnco1)(c1ccccc1)c1ccccc1 -9.88%
CCOC(=O)c1cnc(SC2CC(=O)N(c3cccc(OC)c3)C2=O)nc1N (stereo not given) -6.66%
COC(=O)CSc1nc(C)c(C(C)=O)cc1C#N -0.342%
CCCCC1CC1C(=O)Nc1ccc(OC)c(OC)c1 (stereo not given) 3.38%
CCC(NC(=O)Nc1ccc(O)cc1)(C(F)(F)F)C(F)(F)F 8.99%
CCCCCC(=O)N1CC2(CC)CN(C(=O)CCCCC)CC(CC)(C1)C2=O -17.5%
CC1(C)CC(=O)C2=C(C1)OC(N)=C(C#N)[C@@]21C(=O)N(CC(N)=O)c2ccccc21 4.51%
CCOC(=O)c1[nH]c2cc3c(cc2c1NC(=O)CN1CCC2(CC1)OCCO2)OCO3 6.91%
CCN(CC)CCn1c(O)c(N=O)c2ccccc21 -17.1%
Cc1ccc(OCC(=O)N(C)CCc2ccccn2)cc1 5.19%
Cc1cc(NCC2CCCO2)n2c(nc3ccccc32)c1C#N (stereo not given) -16.9%
COc1ccc2[nH]c(C)c(C(=O)CN3CCc4cc(OC)c(OC)cc4C3)c2c1 1.37%
COc1cc(=O)n2c(-c3ccccc3)csc2n1 0.0134%
Cc1nc(SCC(=O)Nc2ccc3c(c2)OCO3)c(C#N)c2c1CCCC2 -1.28%
Cc1cc(C)n(CC(=O)n2nc(C)cc2C)n1 -8.81%
CCOc1ccc(CCNC(=O)C(O)c2ccccc2)cc1 (stereo not given) 4.66%
COC(=O)[C@@H](N)Cc1ccc(O)cc1 -26%
O=C(O)CN(c1ccccc1)C1SC(=O)NC1=O (stereo not given) 20.4%
O=C(OCC#CCSc1nnc(-c2ccccc2)o1)c1cccs1 -29.9%
NC(=O)C1CCN(C2OC(=O)c3ccccc32)CC1 (stereo not given) 1.22%
O=C(CCCN1C(=O)c2ccccc2C1=O)N1CCC(c2ccccc2)C1 (stereo not given) 15.7%
Cc1ccc(C(C)C)c(OCCNc2nc3c(c(=O)n(C)c(=O)n3C)n2C)c1 13.4%
CCSc1nc(O)c(C2OC(=O)c3c2ccc(OC)c3OC)c(=O)n1-c1ccccc1 (stereo not given) 4%
COC(=O)CSc1nc(C)c(Oc2ccccc2)c(=O)[nH]1 15.3%
O=C(c1cccc2ccccc12)N1CCC(N2CCN(c3ccccc3)CC2)CC1 -0.0782%
Fc1ccc(C2C3=C(Nc4ncnn42)c2ccccc2OC3c2ccncc2)cc1 (stereo not given) -17%
CC(=O)[C@H]1[C@@H]2C(=O)N(c3cccc(Cl)c3)C(=O)[C@@H]2[C@H]2c3ccccc3C=CN21 -7.09%
O=C(OCCN1CCOCC1)c1ccc(OCCN2CCOCC2)cc1 -7.8%
Cn1c(=O)n(C)c2cc(C(=O)c3ccccc3)ccc21 -28.2%
CN(C)CCCN(CCCNC(=O)/C=N/O)Cc1ccccc1 -11.6%
CN(C)C(=O)COn1c(SCC(=O)N(C)C)nc2ccccc2c1=O 14.2%
COc1cccc(C2/C(=C(/O)c3cnn(-c4ccccc4)c3C)C(=O)C(=O)N2CCN(C)C)c1OC (stereo not given) 5.52%
CC1CN(C2CCN(S(=O)(=O)Cc3ccccc3)CC2)CC(C)O1 (stereo not given) -2.24%
COc1cccc(C=NCCNC(=O)c2nonc2N)c1O -9.52%
CCOC(=O)C1=C(N)N2C(=O)CSC2=C(C(=O)OC)C1 12.5%

Assay: Stat Signaling Pathway (AID 446);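 further: ME-180 cervical cancer cells given 40 pM IL-6 alongside compound; SIE-controlled beta-lactamase reporter measured as 460/530 nm FRET emission ratio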
Settings: ME-180 (cervical carcinoma) SIE beta-lactamase reporter, IL-6 stimulated, 5 h; at 17.2 µM (top of the series) unless noted
Method in brief: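 IL-6/STAT signaling read in ME-180 cells via an SIE beta-lactamase reporter. Stimulus was 40 pM IL-6 (its AC50) for 5 hrs, so both activation and inhibition register.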

activity, negative = inhibition, inactive:
O=C(C1=C(O)C(=O)N(CCCN2CCOCC2)C1c1ccccn1)c1cccs1 (stereo not given) -0.582%
OC(CNCCCN1CCCCC1)COc1ccccc1 (stereo not given) 9.93%
COc1cc(C)nc(Oc2ccc(OCCOc3ccc(C)cc3)nn2)n1 -5.96%
COC(=O)C(NC(C)=O)(Nc1ccccn1)C(F)(F)F (stereo not given) 0.0282%
O=C1c2ccccc2S(=O)(=O)N1CC(O)COc1ccc(Cl)cc1 (stereo not given) -1.8%
O=P(Cc1nnco1)(c1ccccc1)c1ccccc1 -0.63%
CCOC(=O)c1cnc(SC2CC(=O)N(c3cccc(OC)c3)C2=O)nc1N (stereo not given) -12.1%
COC(=O)CSc1nc(C)c(C(C)=O)cc1C#N 7.71%
CCCCC1CC1C(=O)Nc1ccc(OC)c(OC)c1 (stereo not given) 6.67%
CCC(NC(=O)Nc1ccc(O)cc1)(C(F)(F)F)C(F)(F)F -7.48%
CCCCCC(=O)N1CC2(CC)CN(C(=O)CCCCC)CC(CC)(C1)C2=O 4.63%
CC1(C)CC(=O)C2=C(C1)OC(N)=C(C#N)[C@@]21C(=O)N(CC(N)=O)c2ccccc21 -18.4%
CCOC(=O)c1[nH]c2cc3c(cc2c1NC(=O)CN1CCC2(CC1)OCCO2)OCO3 -9.66%
CCN(CC)CCn1c(O)c(N=O)c2ccccc21 14.5%
Cc1ccc(OCC(=O)N(C)CCc2ccccn2)cc1 6.69%
Cc1cc(NCC2CCCO2)n2c(nc3ccccc32)c1C#N (stereo not given) -2.4%
COc1ccc2[nH]c(C)c(C(=O)CN3CCc4cc(OC)c(OC)cc4C3)c2c1 4.19%
COc1cc(=O)n2c(-c3ccccc3)csc2n1 8.66%
Cc1nc(SCC(=O)Nc2ccc3c(c2)OCO3)c(C#N)c2c1CCCC2 -15.4%
Cc1cc(C)n(CC(=O)n2nc(C)cc2C)n1 8.01%
CCOc1ccc(CCNC(=O)C(O)c2ccccc2)cc1 (stereo not given) 18.6%
COC(=O)[C@@H](N)Cc1ccc(O)cc1 -6.81%
O=C(O)CN(c1ccccc1)C1SC(=O)NC1=O (stereo not given) 10.5%
O=C(OCC#CCSc1nnc(-c2ccccc2)o1)c1cccs1 -1.99%
NC(=O)C1CCN(C2OC(=O)c3ccccc32)CC1 (stereo not given) 10.3%
O=C(CCCN1C(=O)c2ccccc2C1=O)N1CCC(c2ccccc2)C1 (stereo not given) 1.3%
Cc1ccc(C(C)C)c(OCCNc2nc3c(c(=O)n(C)c(=O)n3C)n2C)c1 -22.6%
CCSc1nc(O)c(C2OC(=O)c3c2ccc(OC)c3OC)c(=O)n1-c1ccccc1 (stereo not given) -4.52%
COC(=O)CSc1nc(C)c(Oc2ccccc2)c(=O)[nH]1 7.32%
O=C(c1cccc2ccccc12)N1CCC(N2CCN(c3ccccc3)CC2)CC1 -1.11%
Fc1ccc(C2C3=C(Nc4ncnn42)c2ccccc2OC3c2ccncc2)cc1 (stereo not given) -12.3%
CC(=O)[C@H]1[C@@H]2C(=O)N(c3cccc(Cl)c3)C(=O)[C@@H]2[C@H]2c3ccccc3C=CN21 -13.6%
O=C(OCCN1CCOCC1)c1ccc(OCCN2CCOCC2)cc1 -3.54%
Cn1c(=O)n(C)c2cc(C(=O)c3ccccc3)ccc21 -6.62%
CN(C)CCCN(CCCNC(=O)/C=N/O)Cc1ccccc1 17.4%
CN(C)C(=O)COn1c(SCC(=O)N(C)C)nc2ccccc2c1=O 2.27%
COc1cccc(C2/C(=C(/O)c3cnn(-c4ccccc4)c3C)C(=O)C(=O)N2CCN(C)C)c1OC (stereo not given) 3.83%
CC1CN(C2CCN(S(=O)(=O)Cc3ccccc3)CC2)CC(C)O1 (stereo not given) 5.06%
COc1cccc(C=NCCNC(=O)c2nonc2N)c1O 7.79%
CCOC(=O)C1=C(N)N2C(=O)CSC2=C(C(=O)OC)C1 -25.6%
